From PubChem BioAssay (Tox21) come the findings set out here.

Inconclusive results are not listed. A call without a number means that no potency is given here. Calls of active or inactive are those of the source. Calls come from the whole dose curve.

The assay in a line: qHTS assay to identify small molecule agonists of H2AX - cell viability counter screen (AID 1224847). Note: top concentration of the series differs between compounds; nearly all actives have a fitted effect of over 30% in size. The settings on record: CHO-K1 viability, CellTiter-Glo luminescence, 3 h; series mostly up to 154 µM. From the text: National Center for Advancing Translational Sciences [NCATS]
NIH Chemical Genomics Center [NCGC]
U.S. Environmental Protection Agency [EPA]
National Institutes of Environmental Health Sciences [NIEHS]
National Toxicology Program [NTP]
U.S. Food and Drug Administration [FDA]
HTRF phospho-H2AX (Ser139) assay (Cisbio Bioassays, US) enables the quantitative detection of the histone variant H2AX when phosphorylated on serine 139. When double-stranded DNA breaks, either by ionizing radiation or endogenous physiological processes, H2AX becomes phosphorylated at Ser139. This phospho-Ser139 serves as a sensitive biomarker for the detection of such breaks, localizing the site of DNA repair. So, HTRF phospho-H2AX Ser139 is a pertinent assay to study genome stability, the cell cycle, DNA repair, and it serves as a biomarker for cancer, and to understand aging. Wild type CHO-K1 cells were used to identify the inducers of Phospho-H2AX Ser 139 from the Tox21 compound collections. Also cytotoxicity of the Tox21 10K compound library against the CHO-K1 cell line was tested by measuring the cell viability using CellTiter-Glo assay (Promega, Madison, WI).
Tox21 Assay Protocol Summary:
The CHO-K1 cells suspended in culture medium containing 10% FBS were dispensed at 1000 cells/ 3 ul/well in 1536-well white wall/solid bottom plates (Greiner Bio-One North America, NC) using a Multidrop Combi (Thermo Fisher Scientific Inc., Waltham, MA). After the assay plates were incubated at 37C overnight, 23 nl of compounds at 15 concentrations (from 5-48 columns) or positive control (from 1 to 4 columns) were transferred to the assay plates using a Pintool station (Wako, San Diego, CA) into each well resulting in a final DMSO concentration of 0.76%. After 3hr incubation at 37C, 3 uL/well CellTiter-Glo luminescent cell viability reagent (Promega Corporation, Madison, WI) was added using a Flying Reagent Dispenser (FRD) (Aurora Discovery, CA). After incubation at room temperature for 30 min, the luminescence intensity was read using a ViewLux plate reader (PerkinElmer, Waltham, MA).
For the compound `Cc1ccc2c(c1)c1c3n2CCNC3CCC1` (stereo not given), the Potency result is “inactive”.

For the compound `CCCCCC(=O)OCC`, the Potency entry is “inactive”. For `O=C(O)c1c(Cl)ccc(Cl)c1Cl`, the Potency result was “inactive”. Regarding `BrC/C=C/CBr`, the activity change, negative = cytotoxicity is 1.6% [at 31.6 µM] (inactive). With `C=CCOc1c(Br)cc(C(C)(C)c2cc(Br)c(OCC=C)c(Br)c2)cc1Br`, the Potency entry is “inactive”. As to `COC(OC)C(C)c1ccccc1` (stereo not given), the Potency entry was “inactive”. The same measure, in the same setting: the same measure for `CC(C)C(=O)Nc1cccc(C(F)(F)F)c1`: “inactive”; for `c1ccc(CNc2ncnc3nc[nH]c23)cc1`: “inactive”; for `c1ccccc1`: “inactive”. For `CC(C)(CO)[C@@H](O)C(=O)NCCCO`, the Potency entry was “inactive”. Consider `NS(=O)(=O)c1ccc(Cl)c(S(N)(=O)=O)c1`, for which the Potency result is “inactive”. With `CCCCC/C=C/CC(=O)OC`, the Potency result was “inactive”. Take `Cc1ccccc1OCC1CO1` (stereo not given): the Potency result is “inactive”. For the compound `FC(F)(F)/C(=N\OCC1OCCO1)c1ccc(Cl)cc1`, the Potency result was “inactive”.

As to `F[Si-2](F)(F)(F)(F)F`, the Potency result was “inactive”. Still for that read-out and setting: the same measure for `O=S(=O)(O)CCO`: “inactive”; for `COc1cc2c(Nc3ccc(Br)cc3F)ncnc2cc1OCC1CCN(C)CC1`: “inactive”. Regarding `Cc1ccccc1C(=O)N1CC/C(=N\OS(=O)(=O)O)c2ccc(Cl)cc21`, the Potency entry was “inactive”. As to `CC(C)COC(=O)CCCCC(=O)OCC(C)C`, the Potency result is “inactive”. Turning to `COc1cc(C=O)ccc1OC(=O)C(C)C`, the Potency result is “inactive”. Consider `C[Si]1(C)N[Si](C)(C)N[Si](C)(C)N1`, for which the Potency entry was “inactive”.

In the case of `COc1ccc(NS(=O)(=O)c2ccc(N)cc2)nn1`, the Potency result is “inactive”. Take `CCS(=O)(=O)CCn1c([N+](=O)[O-])cnc1C`: the Potency result is “inactive”. On to `CNC(=O)C(c1ccccc1)c1ccccc1`, for which the Potency result was “inactive”. With `C/C=C(\C)C(=O)OCC/C=C\CC`, the Potency result was “inactive”. `CC(C)CCC(=O)CCC(C)C`: the Potency entry is “inactive”. Take `Cc1c(C(C)C)c(=O)n(-c2ccccc2)n1C`: the Potency result is “inactive”.

Regarding `Cc1ccc(S(=O)(=O)NC(=O)NC2CCCCCCC2)cc1`, the Potency entry was “inactive”.

`CC(C)(c1ccc(Oc2ccc3c(c2)C(=O)OC3=O)cc1)c1ccc(Oc2ccc3c(c2)C(=O)OC3=O)cc1`: the Potency result is “inactive”.

Regarding `CCCO`, the Potency result is “inactive”. For the compound `N#CCCOCCOCCC#N`, the Potency result was “inactive”. Turning to `O=C(O)c1ccc(OCCN2CCCCC2)cc1`, the Potency result was “inactive”.

As to `C=CCOCC(O)CCl` (stereo not given), the Potency result is “inactive”. Same read-out and setting: the same measure for `C=CC(C)(O)CC/C=C(\C)CC` (stereo not given): “inactive”; for `Nc1cc(C(=O)O)ccc1Cl`: “inactive”; for `O=C1OC(=O)c2ccccc21`: “inactive”.

Take `CCN(CCO)c1cccc(C)c1`: the Potency result was “inactive”.

Turning to `CCCCC(CC)CNC(=O)CC(C)OC(=O)CCC(=O)O` (stereo not given), the Potency result is “inactive”.

On to `O=C(Oc1ccccc1C(=O)O)c1ccccc1O`, for which the Potency result was “inactive”. On to `CN=C(NC#N)NCCSCc1csc(N=C(N)N)n1`, for which the Potency entry was “inactive”.
